Experimental findings from PubChem BioAssay are described below.

Experiment [1] in a line: HepG2 liver cancer cell viability effects, profiling panel, resazurin fluorescence, 24 h, PK04 Diversity Set (AID 1172). Particulars: higher = more signal. On the technique in general: Resazurin is reduced to fluorescent resorufin, in cell work by metabolically active cells.
Experiment [2] in a line: basal S. cerevisiae growth modulation, no modifier, primary screen, OD600, strain BY4716, 24 h, basal condition (AID 1173). Conditions: OD600, 24 h, higher = more signal, called active from +8 up or from −8 down.
Experiment [3] in a line: MM1S myeloma cell viability, profiling panel, resazurin fluorescence, basal, 24 h, PK04 Diversity Set (AID 1174). Particulars: higher = more signal, called active from +8 up or from −8 down.
For experiment [4], the target named is Dihydroorotate dehydrogenase (quinone), mitochondrial (Plasmodium falciparum (isolate 3D7)) (UniProt Q08210). The experiment in a line: PfDHODH enzyme inhibitors, primary screen, biochemical, C-terminal His tag, absorbance 600 nm (AID 1175).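 Note: recombinant parasite enzyme with a five histidine tag at its C terminus.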 Particulars: DCIP absorbance 600 nm, higher = more signal, called active from +8 up or from −8 down.
Dihydroorotate dehydrogenase (quinone), mitochondrial (Plasmodium falciparum (isolate 3D7)), sequence (Q08210 whole entry, looked up): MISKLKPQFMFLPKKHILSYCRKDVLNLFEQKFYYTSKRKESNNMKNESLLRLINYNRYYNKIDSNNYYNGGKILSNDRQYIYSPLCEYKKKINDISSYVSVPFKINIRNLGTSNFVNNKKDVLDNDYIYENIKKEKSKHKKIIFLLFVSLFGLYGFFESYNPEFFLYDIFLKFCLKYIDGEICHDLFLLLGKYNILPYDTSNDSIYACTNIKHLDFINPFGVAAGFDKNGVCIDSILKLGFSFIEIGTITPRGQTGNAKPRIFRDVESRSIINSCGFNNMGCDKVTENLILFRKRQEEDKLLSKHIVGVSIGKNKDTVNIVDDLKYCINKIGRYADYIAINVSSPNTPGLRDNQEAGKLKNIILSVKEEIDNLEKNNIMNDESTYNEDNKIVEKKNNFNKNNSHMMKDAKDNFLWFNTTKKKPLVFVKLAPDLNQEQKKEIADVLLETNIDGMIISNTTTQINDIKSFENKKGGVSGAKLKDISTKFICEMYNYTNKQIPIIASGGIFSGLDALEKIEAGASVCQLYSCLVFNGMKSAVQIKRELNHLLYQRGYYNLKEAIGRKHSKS
A short description of experiment [5]: P. aeruginosa biofilm formation inhibitors, primary screen, strain PAO1, LB-PBS medium, absorbance 600 nm (AID 1176). Particulars: P. aeruginosa PAO1 growth/biofilm, A600, 12 h; higher = more signal.
Experiment [6] is described as follows: S. cerevisiae RM11-1a growth modifiers, primary screen, strain RM11-1a, OD600, basal, 24 h (AID 1177).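 Note: cultures grown under basal conditions with no added stressor.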 Conditions: OD600, 24 h, higher = more signal, called active from +8 up or from −8 down.
Experiment [7] is described as follows: E. coli acrAB mutant growth effects, primary screen, E. coli filamentation inducers, strain DRC39, OD650, 24 h (AID 1178).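 Note: growth measured as culture turbidity by optical density at 650 nm.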 Particulars: higher = more signal, called active from +8 up or from −8 down.
Experiment [8] is described as follows: E. coli acrAB mutant growth effects, primary screen, E. coli filamentation inducers, strain DRC39, OD650, 48 h (AID 1179).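 Note: screen aims at cell division blockers that make cells filament.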 Particulars: E. coli DRC39 delta-acrAB growth, higher = more signal, called active from +8 up or from −8 down.
The nature of experiment [9]: RPMI8226 myeloma cell viability, profiling panel, resazurin fluorescence, basal, 24 h, PK04 Diversity Set (AID 1180).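 Note: RPMI8826 multiple myeloma cell line at 5000 cells per well.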 Particulars: higher = more signal.
Experiment [10] addresses E3 ubiquitin-protein ligase XIAP (Homo sapiens) (UniProt P98170). In words: XIAP binders, primary screen, biophysical, small-molecule microarray, fluorescence 635 nm (AID 1181).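 Note: score merges 667 nm emission and signal to noise over triplicate slides.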 Conditions: small-molecule microarray binding, higher = more signal.
In experiment [11] the test system is XIP peptide (Xip251-270) binding. The experiment in a line: small-molecule binders of XIP peptide, primary screen, biochemical, small-molecule microarray, fluorescence 635/667 nm, 0.1 µg/mL protein (AID 1182). Conditions: fluorescent protein binding, 635 nm, higher = more signal, called active from +8 up or from −8 down.
Another experiment relates to XIP peptide (Xip251-270). In words: small-molecule binders of XIP peptide, primary screen, biochemical, small-molecule microarray, fluorescence 635/667 nm, 0.5 µg/mL protein (AID 1183). Conditions: small-molecule microarray binding, fluorescence 635 nm; higher = more signal.
Experiment [12] can be described thus: Plasmodium falciparum growth inhibition, primary screen, strain 3D7, DAPI fluorescence, 100 nL (AID 1184).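 Note: parasites grown inside human red blood cells in medium with human serum.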 Particulars: P. falciparum 3D7 growth, 3 d, higher = more signal.
The target in experiment [13] is Homeobox protein Hox-A13 (Mus musculus) (UniProt Q62424). In words: inhibitors of HoxA13-DNA binding, primary screen, biochemical, fluorescence polarization, labeled oligonucleotide (AID 1185). Conditions: 15 min, higher = more signal, called active from +8 up or from −8 down. (Fluorescence polarisation rises when a labelled molecule tumbles more slowly, as on binding a larger partner.)
Homeobox protein Hox-A13 (Mus musculus), sequence (Q62424 whole entry, looked up): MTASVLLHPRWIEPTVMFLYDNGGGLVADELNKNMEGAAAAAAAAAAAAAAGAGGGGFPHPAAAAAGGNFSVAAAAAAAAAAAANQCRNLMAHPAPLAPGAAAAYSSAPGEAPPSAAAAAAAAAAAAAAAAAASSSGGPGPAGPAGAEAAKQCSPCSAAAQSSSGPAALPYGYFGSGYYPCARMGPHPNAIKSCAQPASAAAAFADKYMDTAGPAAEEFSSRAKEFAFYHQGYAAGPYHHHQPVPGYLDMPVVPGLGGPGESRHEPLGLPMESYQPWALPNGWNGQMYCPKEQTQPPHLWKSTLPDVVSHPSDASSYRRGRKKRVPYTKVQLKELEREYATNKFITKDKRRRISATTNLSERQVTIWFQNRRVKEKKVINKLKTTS

Experiment [14] can be described thus: inhibitors of hydroxyurea-induced Chk1 phosphorylation, primary screen, imaging, HeLa, phospho-Chk1 antibody, percent positive cells (AID 1186). Particulars: hydroxyurea-induced phospho-Chk1 immunofluorescence imaging, higher = more signal.
Experiment [15] is described as follows: inhibitors of hydroxyurea-induced Chk1 phosphorylation, primary screen, imaging, HeLa, phospho-Chk1 nuclear intensity (AID 1187). Particulars: hydroxyurea-induced phospho-Chk1 immunofluorescence imaging, higher = more signal.

Calls of active or inactive are those of the source. Unless noted, the rule behind the calls is not given here.

E3 ubiquitin-protein ligase XIAP (Homo sapiens), sequence (P98170 whole entry, looked up): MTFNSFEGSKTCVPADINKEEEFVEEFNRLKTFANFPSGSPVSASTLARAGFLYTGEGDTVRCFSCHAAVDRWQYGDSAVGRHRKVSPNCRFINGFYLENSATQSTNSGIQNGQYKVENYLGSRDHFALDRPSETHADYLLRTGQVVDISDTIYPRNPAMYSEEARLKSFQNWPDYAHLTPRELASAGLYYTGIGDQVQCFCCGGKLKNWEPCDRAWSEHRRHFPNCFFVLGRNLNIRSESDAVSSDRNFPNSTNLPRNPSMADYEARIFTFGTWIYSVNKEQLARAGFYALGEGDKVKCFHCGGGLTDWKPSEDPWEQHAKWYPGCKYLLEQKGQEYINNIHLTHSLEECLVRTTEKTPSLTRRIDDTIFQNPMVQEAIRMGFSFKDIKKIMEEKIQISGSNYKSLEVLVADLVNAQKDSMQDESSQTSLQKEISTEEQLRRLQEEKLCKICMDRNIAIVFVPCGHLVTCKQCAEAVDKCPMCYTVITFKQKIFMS

Take `NCCCCCNC(=O)[C@H]1C[C@H]2C(=O)N3CCC[C@H]3C(=O)N2[C@H]1c1cccc(OCCO)c1`: the z-score is -1.25 in experiment [1]; -0.0559 (inactive) in experiment [2]; -0.02 (inactive) in [3]; -0.252 (inactive) in experiment [5]; -0.132 (inactive) in [6]; -0.658 (inactive) in experiment [7]. The z-score was -1.33 (inactive) in [8]; -0.29 in experiment [9]; -1.24 in experiment [12]; -2.47 (inactive) in experiment [13]; -0.0667 (inactive) in [14]; 0.53 (inactive) in [15]. In addition, the composite z-score was 0.322 (inactive) in [4], 0.256 in experiment [10], 1.19 (inactive) in experiment [11] and 0.707 in the experiment with XIP peptide (Xip251-270).
`CCCC[C@@H](O)C1=C(COC)C[C@H]2C(=O)N(C)C(=O)[C@H]2[C@H]1CO`: the z-score in experiment [1] was 0.798; in experiment [2], -3.7 (inactive); in experiment [3] it was -0.264 (inactive); in [5] it was 1.04 (inactive); in experiment [6], -2.16 (inactive); in experiment [7] it was 2.43 (inactive). Further, the z-score was 0.964 (inactive) in [8]; 1.3 in experiment [9]; -0.68 in experiment [12]; -1.8 (inactive) in experiment [13]; -0.476 (inactive) in [14]; 0.0423 (inactive) in experiment [15]. Besides, the composite z-score in [4] was -1.43 (inactive); in [10] it was -0.109; in experiment [11], -0.703 (inactive); in the experiment with XIP peptide (Xip251-270), 0.336.
As to `CCCC=C(CCC)[C@@H](NS(=O)(=O)c1ccc(C(F)(F)F)cc1)c1ccccc1`, the z-score is 0.281 in [1]; 1.55 (inactive) in [2]; -0.489 (inactive) in experiment [3]; 1.03 (inactive) in experiment [5]; 1.84 (inactive) in [6]; -0.763 (inactive) in experiment [7]. Also, the z-score in experiment [8] was -0.197 (inactive); in experiment [9], -0.683; in experiment [12], -1.5; in experiment [13], -0.64 (inactive); in [14], -0.0215 (inactive); in experiment [15], -0.157 (inactive). Also, the composite z-score was 0.348 (inactive) in experiment [4], -0.206 in experiment [10], 0.25 (inactive) in [11] and -0.0998 in the experiment with XIP peptide (Xip251-270).
For the compound `COc1ccc([C@H]2OC[C@@H]3C[C@H](Cc4ccccc4)C(=O)N32)cc1`, the z-score was -0.195 in [1]; -3.69 (inactive) in experiment [2]; 0.229 (inactive) in experiment [3]; -0.145 (inactive) in [5]; 0.248 (inactive) in [6]; -0.278 (inactive) in experiment [7]. For the same compound, the z-score in experiment [8] is -0.818 (inactive); in experiment [9], -0.627; in [12], 0.877; in experiment [13], -0.716 (inactive); in experiment [14] it was 0.311 (inactive); in experiment [15] it was 0.0211 (inactive). For the same compound, the composite z-score in experiment [4] was -0.0327 (inactive); in experiment [10] it was -0.152; in [11] it was -0.299 (inactive); in the experiment with XIP peptide (Xip251-270) it was 0.0713.
Turning to `C=CCC(OC(C)=O)[C@@H]1[C@@H](N(Cc2ccc(-c3cccc(C(F)(F)F)c3)o2)C(=O)Cc2ccc(OC)cc2)c2cc(OCCCO)ccc2N1C(=O)c1ccc(-c2ccccc2)cc1` (some centres not stated), the z-score in [1] was -1.35; in [2] it was -0.0331 (inactive); in [3], -0.0666 (inactive); in [5], -0.24 (inactive); in [6], 0.0869 (inactive); in experiment [7], -0.165 (inactive). Also, the z-score in [8] was -0.555 (inactive); in [9], -0.197; in experiment [12] it was -2.78; in [13], -1.67 (inactive); in experiment [14], 0.152 (inactive); in [15], 0.463 (inactive). The composite z-score is 0.821 (inactive) in experiment [4], 0.125 in experiment [10], 0.169 (inactive) in experiment [11] and -0.0425 in the experiment on XIP peptide (Xip251-270).
Consider `O=C(NCc1ccc(F)cc1)[C@H]1C[C@H]2C(=O)NCC(=O)N2[C@H]1c1ccc(O)cc1`, for which the z-score in experiment [1] is -1.15; in experiment [2], 0.407 (inactive); in [3], 0.0901 (inactive); in [5], -0.0185 (inactive); in [6] it was 1.23 (inactive); in experiment [7], -0.42 (inactive). In addition, the z-score was -0.806 (inactive) in experiment [8]; 0.18 in experiment [9]; -0.16 in experiment [12]; -1.87 (inactive) in experiment [13]; -0.339 (inactive) in experiment [14]; -0.45 (inactive) in experiment [15]. Besides, the composite z-score in experiment [4] is -0.0559 (inactive); in [10], -0.294; in experiment [11] it was 0.981 (inactive); with XIP peptide (Xip251-270), 0.842.
Consider `C=C(/C(=C/C[C@H](OC(=O)c1ccncc1)c1ccc(CO)o1)c1cnc2ccccc2c1)C(C)C`, for which the z-score was -0.0499 in experiment [1]; -1.2 (inactive) in experiment [2]; -0.0537 (inactive) in experiment [3]; 1.16 (inactive) in [5]; 0.481 (inactive) in [6]; 0.586 (inactive) in experiment [7]. For the same compound, the z-score is 0.0868 (inactive) in [8]; 0.601 in [9]; -0.137 in experiment [12]; -5.42 (inactive) in experiment [13]; -0.282 (inactive) in [14]; -0.39 (inactive) in experiment [15]. The composite z-score in experiment [4] is -7.44 (inactive); in experiment [10], -0.0749; in experiment [11], 0.276 (inactive); in the experiment with XIP peptide (Xip251-270), 0.647.
